Here are results for 40 molecules from PubChem BioAssay (NCATS).

Active and inactive are the calls of the source.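 How the source made its calls: active means calcium activation more than 3 SD above the typical response in the agonist read; inactive means the rest.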

Chain of Thyrotropin-releasing hormone receptor (Homo sapiens) (P34981 whole entry, looked up): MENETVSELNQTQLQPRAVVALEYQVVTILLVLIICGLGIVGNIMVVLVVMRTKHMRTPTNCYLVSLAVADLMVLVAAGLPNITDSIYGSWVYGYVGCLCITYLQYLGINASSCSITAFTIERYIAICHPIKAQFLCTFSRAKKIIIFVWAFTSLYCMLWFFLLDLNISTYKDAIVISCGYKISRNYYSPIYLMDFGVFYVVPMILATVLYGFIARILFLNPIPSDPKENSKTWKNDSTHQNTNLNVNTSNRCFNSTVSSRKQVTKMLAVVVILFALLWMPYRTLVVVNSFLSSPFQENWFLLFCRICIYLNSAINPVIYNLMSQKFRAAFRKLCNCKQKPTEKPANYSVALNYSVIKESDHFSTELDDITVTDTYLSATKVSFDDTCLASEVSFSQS

The assay deals with Thyrotropin-releasing hormone receptor (Homo sapiens) (UniProt P34981). Description: qHTS for Small Molecule Agonists and Allosteric Enhancers of Human TRH Receptor: Validation Screen for Agonists (AID 493127).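 Further: intracellular calcium rise by fluo-8 fluorescence before TRH EC20 addition; 0% is about no effect.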 Particulars: TRH receptor agonist cell assay; at 2 µM; hits give high values. The source says:
NIH Chemical Genomics Center [NCGC]
NIH Molecular Libraries Probe Centers Network [MLPCN]
Assay Submitter (PI): Marvin Gershengorn
This project aims to identify small drug-like molecules that activate (agonists) the thyrotropin releasing hormone (TRH) receptor (TRHR) or enhance its TRH-stimulated activity (allosteric enhancers). TRHR, a drug-accessible cell surface receptor expressed in specific brain regions, and its ligand TRH have been implicated in several central nervous system disorders, including depression and anxiety. Small molecule TRHR agonists or allosteric enhancers that are metabolically stable and able to cross the blood-brain barrier might serve as probes to elucidate the roles of brain TRH receptors in animal models, and might be valuable as lead compounds for the development of drugs to treat patients with central nervous system disorders.
Upon TRHR-Gq activation in TRHR cells, intracellular calcium is released from stores in the endoplasmic reticulum. […] This validation screen measures compound-induced activation of calcium release.
For the HTS assay freshly prepared cells are plated at a density of 2000/well in 3 ul of complete DMEM medium containing 10% serum in 1536-well plates and cultured over night at 37 C in a humidified incubator with 5% CO2. The next day, 2 ul of a no wash calcium dye (ABD Bioquest) was added to the cells and plates were incubated at room temperature for 1 hour. For the assay, assay plates were loaded into the FDSS kinetic plate reader. A 10 cycle (1 second/cycle) baseline measurement is taken and then the FDSS online 1536 pintool delivers 23 nl of compound library (as well as TRH controls) to the plate. The plate is measured for kinetically at 1 cycle/sec for 180 seconds and is considered to be the agonist portion of the assay (eg, compounds which activate a positive calcium response during this portion are flagged as potential agonists). Following the 180 second read, 1 ul of either an EC20 (positive modulation assay) is delivered by an onboard pipette head. Measurements are taken kinetically for an additional 180 seconds.
TRHR FDSS Screening Protocol
1. Reagent, 3 uL 2000 cells/well 1536 TC treated Black plate in media containing 10% FCS
2. Time, 18 hours, 33.5C 5% CO2 (cells grown at 37C)
3. Reagent, 2 uL ABD fluo-8 Ca dye
4. Time, 30 min-1.5hrs hours, Room temp (6 plates/batch)
5. Detector, EX 480/EM 530C, FDSS 10 cycles baseline (1sec/cycle)
6. Compound, 23 nL of stock solution from library
7. Detector, EX 480/EM 530C, FDSS 230 cycles (1sec/cycle) Agonist mode
8. Compound, 1 ul EC20 of TRH made up in HEPES HBSS, 10 nM final
9. Detector, EX 480/EM 530C, FDSS 100 cycles (1sec/cycle) Potentiator mode
Take `CCCCC[C@H](CC(=O)NO)C(=O)N[C@H](C(=O)N1CCC[C@H]1CO)C(C)C`: the activation is -2.88% (inactive).

As for `O=c1ccn([C@@H]2O[C@H](COP(=O)(O)OP(=O)(O)O)[C@@H](O)[C@H]2O)c(=O)[nH]1`, the activation was 0.188% (inactive).

As to `NC1(C(=O)O)CCc2cc(C(=O)O)ccc21` (stereo not given), the activation is 1.19% (inactive).

`O=C(O)Cc1c[nH]c2ccc(O)cc12`: the activation was -0.188% (inactive).

Regarding `Cc1nc2c(OCc3ccccc3)cccn2c1CC#N`, the activation was 0.25% (inactive).

Consider `NC(=O)CNCCC(c1ccccc1)c1ccccc1`, for which the activation is 1.81% (inactive).

For the molecule `N[C@H](C(=O)O)[C@H]1C[C@@H]1C(=O)O`, the activation is 0.812% (inactive).

On to `CCn1c(=O)[nH]c2cc(Cl)c(Cl)cc21`, for which the activation is 1.69% (inactive).

`Cn1c(=O)c2c(nc(/C=C/c3cccc(Cl)c3)n2C)n(C)c1=O`: the activation is -2.88% (inactive).

On to `CCCCCCCCCCC/C=C\C(C)(C)/C=C\CCCC(=O)O`, for which the activation is 0.562% (inactive).

On to `O=C(O)C1CN(CCCP(=O)(O)O)CCN1` (stereo not given), for which the activation is 0.188% (inactive).

As for `NC1C=CC=C(C(=O)O)C1` (stereo not given), the activation was -0.125% (inactive).

For `N[C@@H](CCCC(=O)O)C(=O)O`, the activation is 0.75% (inactive).

For the molecule `O=C(O)/C(=C/c1c(C(=O)O)[nH]c2cc(Cl)cc(Cl)c12)c1ccccc1`, the activation was 1.12% (inactive).

As for `CCC(=O)N1CCN(C(=O)c2ccccc2)CC1`, the activation is 1.38% (inactive).

For `Oc1cc2c(cc1O)C(c1ccccc1)CNCC2` (stereo not given), the activation was 0.938% (inactive).

Consider `Cn1ccnc1`, for which the activation is 1.38% (inactive).

As for `N#CC(=C(\N)Sc1ccccc1N)/C(C#N)=C(/N)Sc1ccccc1N`, the activation was 2.62% (inactive).

For the molecule `C[C@H](NC(=O)/C(C#N)=C/c1ccc(O)c(O)c1)c1ccccc1`, the activation is -3.19% (inactive).

Take `COc1cc(C(O)C(=O)O)ccc1O` (stereo not given): the activation was 1.12% (inactive).

`O=C(O)c1ccccc1Nc1cccc(OCc2ccc3ccccc3n2)c1`: the activation was -5.56% (inactive).

As to `O=C1NC(=O)c2cc(Nc3ccccc3)c(Nc3ccccc3)cc21`, the activation is 6% (inactive).

With `O=C(O)CCC(=O)N1CCCC1C(=O)O` (stereo not given), the activation was -0.312% (inactive).

Turning to `NC(C(=O)N[C@@H]1C(=O)N2C(C(=O)O)=C(Cl)CS[C@H]12)c1ccccc1` (stereo not given in full), the activation was 0.938% (inactive).

Regarding `C=CCN1CCc2cc(O)c(O)cc2C(c2ccccc2)C1` (stereo not given), the activation was 1.38% (inactive).

As for `Cc1ccc2c(c1)C(N1CCN(C)CC1)=Nc1cccnc1N2`, the activation was -0.312% (inactive).

On to `CCCCS(=N)(=O)CC[C@H](N)C(=O)O` (stereo not given in full), for which the activation is -2.62% (inactive).

Regarding `NC1(C(=O)O)CC1`, the activation was 0.688% (inactive).

For the molecule `C[N+](C)(C)CC=O`, the activation is 1.56% (inactive).

On to `COc1cc(CC(=O)O)ccc1O`, for which the activation was 0.125% (inactive).

`COc1ccc2c(c1)c(CC(=O)O)c(C)n2C(=O)c1ccccc1`: the activation is 0.812% (inactive).

With `CCCC[C@@]1(C2CCCC2)Cc2cc(OCC(=O)O)c(Cl)c(Cl)c2C1=O`, the activation was 1.19% (inactive).

Consider `O=C(O)c1cc2cc(F)ccc2[nH]1`, for which the activation is -2.56% (inactive).

For the molecule `COc1ccc2c(c1)CCC1C2CC[C@@]2(C)C1CC[C@@H]2NCCCCCCN1C(=O)C=CC1=O` (stereo not given in full), the activation is 0.25% (inactive).

Consider `O=C(O)/C=C/c1ccc(O)c(O)c1`, for which the activation is 0.25% (inactive).

Regarding `O=c1[nH]c2cc(Cl)ccc2c(O)c1-c1ccc(Oc2ccccc2)cc1`, the activation is 0.5% (inactive).

With `COc1ccccc1N1CCN(CCCCNC(=O)c2ccc3ccccc3c2)CC1`, the activation was 3% (inactive).

On to `CC(=O)N[C@@H](Cc1c[nH]c2ccccc12)C(=O)OCc1cc(C(F)(F)F)cc(C(F)(F)F)c1`, for which the activation is 2.62% (inactive).

As to `CC[C@H](NC(=O)c1c(C)c(-c2ccccc2)nc2ccccc12)c1ccccc1`, the activation is -8.62% (inactive).

`Cn1c(=O)[nH]c2ncn(C)c2c1=O`: the activation was 0.188% (inactive).
